Consider 15 compounds from PubChem BioAssay (NCI).

Some test systems named below: HCT-15 colon; HT29 colon; SNB-75 CNS; SNB-19 CNS; U251 CNS; PC-3 prostate; SK-MEL-5 melanoma; UACC-62 melanoma; LOX IMVI melanoma; SK-MEL-28 melanoma.
Common to all, as to assay: NCI-60 one-dose screen, 48 h (100 = growth as untreated, 0 = no growth, -100 = all killed)
Holding throughout (settings): 10 µM unless noted

Compounds without any hit were thinned out: in the full panel of roughly 83,000, 20% have a hit.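 Note: values are percent growth. 100 is the growth of untreated cells, values between 100 and 0 indicate rising inhibition; between -100 and 0 indicates cell death.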 Values without a mark were called inactive. The source made the active and inactive calls. How the source made its calls: active means growth percent below 10; inactive means the rest.

With `COc1ccc(-c2cn(-c3cccc(C(=O)/C=C/c4ccc(O)c(OC)c4)c3)c(=O)[nH]2)cc1`, the growth is 8.88% (active) in the test with HCT-15 colon; -21.6% (active) with HT29 colon; 1.36% (active) with SNB-75 CNS; 67.4% in the test on SNB-19 CNS; 4.66% (active) in the test on U251 CNS; 20.2% in the test with PC-3 prostate. Also, the growth with SK-MEL-5 melanoma was 22.7%; in the test on UACC-62 melanoma, 40.8%; with LOX IMVI melanoma, -13.9% (active).

For the compound `Nc1ccc(N(O)/C=C2\C=CC=CC2=O)cc1N`, the growth is 87% in the test on HCT-15 colon; 172% with HT29 colon; 104% in the test on SNB-75 CNS; 102% in the test on SNB-19 CNS; 94.1% with U251 CNS; 69.6% with PC-3 prostate. In addition, the growth in the test on SK-MEL-5 melanoma is 76.3%; in the test on UACC-62 melanoma, 66.1%; with LOX IMVI melanoma it was 48.8%.

Regarding `CC[C@H](Nc1nc(C)nc(N)c1C#N)c1nc2cccc(NCc3ccc(C(=O)NO)cc3)c2c(=O)n1-c1ccccc1`, the growth in the test on HCT-15 colon was 21%; with HT29 colon it was 14.8%; in the test on SNB-75 CNS, 7.85% (active); in the test with SNB-19 CNS, 17.6%; with U251 CNS it was 1.03% (active); in the test with PC-3 prostate, 8.89% (active). Moreover, the growth was -20.4% (active) with SK-MEL-5 melanoma, 4.19% (active) in the test on UACC-62 melanoma and -59.6% (active) with LOX IMVI melanoma.

As to `Cc1nc2ccc(Nc3nc(NCCN4CCOCC4)nc(Nc4ccc(F)cc4)n3)cc2n1Cc1ccccc1`, the growth in the test on HCT-15 colon was -0.585% (active); with HT29 colon, -33.6% (active); in the test with SNB-75 CNS, 50.6%; in the test with SNB-19 CNS, 78.7%; in the test on U251 CNS, 28.7%; in the test on PC-3 prostate it was 71.5%. For the same compound, the growth with SK-MEL-5 melanoma is 14.2%; in the test on UACC-62 melanoma, -24.8% (active); in the test on LOX IMVI melanoma it was 5.7% (active); with SK-MEL-28 melanoma it was -67.2% (active).

With `CC[C@H](Nc1nc(N)nc(N)c1Cl)c1nc2cccc(NCc3ccc(C(=O)NO)cc3)c2c(=O)n1-c1ccccc1`, the growth was 40.9% in the test on HCT-15 colon; 6.69% (active) with HT29 colon; -3.96% (active) with SNB-75 CNS; 7.79% (active) in the test with SNB-19 CNS; -65.6% (active) in the test on U251 CNS; -57.2% (active) in the test on PC-3 prostate. Further, the growth in the test with SK-MEL-5 melanoma was -26.3% (active); in the test with UACC-62 melanoma, -56.8% (active); in the test on LOX IMVI melanoma, -86.2% (active).

Turning to `Cc1cc(C)cc(NC(=O)Cn2nncc2CN2C(=O)CSC2=O)c1`, the growth was 99.4% in the test on HCT-15 colon; 108% in the test with HT29 colon; 95.1% in the test on SNB-75 CNS; 100% in the test on SNB-19 CNS; 102% in the test with U251 CNS; 100% in the test on PC-3 prostate. Moreover, the growth with SK-MEL-5 melanoma is 103%; in the test on UACC-62 melanoma it was 94%; in the test on LOX IMVI melanoma, 91.3%.

As for `CN(C)c1ccc(/C=N/Nc2nnc3n2N=C(c2ccc(Cl)cc2)CS3)cc1`, the growth in the test on HCT-15 colon is 92.5%; in the test on HT29 colon, 105%; with SNB-75 CNS it was 96.3%; in the test with SNB-19 CNS, 89.6%; in the test with U251 CNS, 95%; in the test with PC-3 prostate it was 82.1%. Besides, the results for the growth in the test with SK-MEL-5 melanoma, with UACC-62 melanoma and with LOX IMVI melanoma were 92.1%, 98.6% and 98.8%, respectively.

As for `COc1ccc2[nH]cc(/C=C3\C(=O)Nc4ccccc43)c2c1`, the growth in the test on HCT-15 colon was 23.9%; with HT29 colon, 10.7%; in the test on SNB-75 CNS, 8.46% (active); in the test on SNB-19 CNS, 73%; in the test on U251 CNS it was 38.8%; with PC-3 prostate, 45.3%. The growth with SK-MEL-5 melanoma is 39.5%; in the test with UACC-62 melanoma, 26%; in the test with LOX IMVI melanoma it was 21.1%.

As to `O=C1c2ccccc2C(=O)c2c1oc1ccc3ccccc3c21`, the growth was 65% in the test with HCT-15 colon; 106% in the test with HT29 colon; 93.3% in the test on SNB-75 CNS; 90% in the test with SNB-19 CNS; 81.1% in the test with U251 CNS; 72.3% with PC-3 prostate. For the same compound, the growth in the test on SK-MEL-5 melanoma was 17.3%; with UACC-62 melanoma it was 84.2%; in the test with LOX IMVI melanoma it was 41.9%.

For `CC1(C)CC[C@]2(C(=O)N3CCNCC3)CC[C@]3(C)C(=CC[C@@H]4[C@@]5(C)CCC(=O)C(C)(C)[C@@H]5CC[C@]43C)[C@@H]2C1`, the growth was 105% with HCT-15 colon; 107% in the test on HT29 colon; 91.6% in the test on SNB-75 CNS; 98% in the test on SNB-19 CNS; 105% in the test on U251 CNS; 101% with PC-3 prostate. In addition, the growth is 102% with SK-MEL-5 melanoma, 98.9% in the test on UACC-62 melanoma and 95.7% in the test with LOX IMVI melanoma.

As for `COc1c(-c2cc(-c3ccc(C)o3)[nH]c(=O)n2)c(O)cc2occc12`, the growth with HCT-15 colon is 32.6%; in the test with HT29 colon, 96%; in the test with SNB-75 CNS, 50%; with SNB-19 CNS, 65.9%; in the test on U251 CNS, 63.5%; in the test with PC-3 prostate, 69.4%. The growth with SK-MEL-5 melanoma was 76.8%; in the test on UACC-62 melanoma it was 48.1%; in the test with LOX IMVI melanoma, 58.2%.

On to `O=C1Cc2c([nH]c3ccc([N+](=O)[O-])cc23)-c2ccccc2N1`, for which the growth in the test on HCT-15 colon is 5.02% (active); in the test on HT29 colon, 4.95% (active); with SNB-75 CNS, -7.52% (active); in the test with SNB-19 CNS it was 20.8%; with U251 CNS, 8.97% (active); in the test on PC-3 prostate, 9.61% (active). Further, the growth in the test on SK-MEL-5 melanoma was -47.2% (active); with UACC-62 melanoma, 11.4%; in the test with LOX IMVI melanoma it was 9.02% (active).

`COc1ccc(NC(=O)/C=C/c2ccc(NC(=O)N3CCCC3)cc2)cn1`: the growth in the test on HCT-15 colon was 94.1%; with HT29 colon, 106%; in the test with SNB-75 CNS, 102%; in the test on SNB-19 CNS, 102%; in the test on U251 CNS, 98.6%; with PC-3 prostate, 96.5%. Besides, the growth in the test on SK-MEL-5 melanoma was 99.8%; in the test with UACC-62 melanoma, 101%; in the test on LOX IMVI melanoma, 98.4%.

As to `CCNC(=S)N(Cc1ccccc1)Cc1ccccc1`, the growth in the test on HCT-15 colon was 111%; with HT29 colon it was 98.8%; with SNB-75 CNS, 103%; in the test with SNB-19 CNS, 123%; in the test with U251 CNS, 96.4%; in the test with PC-3 prostate, 95.3%. Moreover, the growth is 101% with SK-MEL-5 melanoma, 91.7% in the test on UACC-62 melanoma, 112% in the test with LOX IMVI melanoma and 110% with SK-MEL-28 melanoma.

Turning to `O=C(OCc1ccc2c(Br)cc(Br)c(O)c2n1)c1cc2ccccc2[nH]1`, the growth is -66.7% (active) with HCT-15 colon; -82.5% (active) in the test with HT29 colon; -46.3% (active) with SNB-75 CNS; 45.6% in the test on SNB-19 CNS; 22.7% in the test with U251 CNS; -55.6% (active) in the test with PC-3 prostate. Further, the growth with SK-MEL-5 melanoma was -47.5% (active); in the test with UACC-62 melanoma, -83% (active); in the test with LOX IMVI melanoma, -93.4% (active).
